Measured values from PubChem BioAssay (EPA / NIEHS).
“And” between values parts separate entries of the source, which are not always exact repeats. Identical values can stand only once. Results filed as inconclusive are left out. The source holds several records for some structures; these can differ, active in one and inactive in another. The source made the active and inactive calls. How the source made its calls: active means hit-call score of the fitted dose curve at least 0.9, where 1 is the maximum; inconclusive means response in the unintended direction; inactive means score below 0.9.

How the values were obtained:
[1] = target: human Phosphodiesterase 10 (PDE10), PDE10A (gene 10846) (UniProt Q9Y233); assay: NVS_ENZ_hPDE10: NovaScreen (NVS) Enzymatic Assay for human Phosphodiesterase 10 (PDE10) (AID 2283195)
Summary of the method: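 Fluorescence/mobility-shift readout of PDE10A enzyme activity, taken 1 h post-dosing. Primary screen in duplicate at 25 uM; actives (e.g. ≥30% inhibition) retested as singleton concentration-response, top concentration 50 uM.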

[2] = target: human Phosphoinositide 3-kinase alpha (PI3Ka), PIK3CA (gene 5290) (UniProt P42336); assay: NVS_ENZ_hPI3Ka: NovaScreen (NVS) Enzymatic Assay for human Phosphoinositide 3-kinase alpha (PI3Ka) (AID 2283196)
Summary of the method: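 Chemicals were first screened at 25 uM in duplicate, then hits were run as concentration series up to 50 uM. Enzyme activity was measured by fluorescence after mobility-shift separation, with loss of signal relative to DMSO taken as activity.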

[3] = target: human Protein Phosphatase, Mg2+/Mn2+ Dependent 1A (PPM1A), PPM1A (gene 5494) (UniProt P35813); assay: NVS_ENZ_hPPM1A: NovaScreen (NVS) Enzymatic Assay for human Protein Phosphatase, Mg2+/Mn2+ Dependent 1A (PPM1A) (AID 2283198)
Summary of the method: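 Cell-free recombinant PPM1A phosphatase assay with fluorescent substrate, read 1 h after dosing by electrophoretic mobility shift. Chemicals screened in duplicate at 25 uM, then in concentration-response up to 50 uM; loss of activity versus DMSO.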

[4] = target: PPP2CA (gene 5515) (UniProt P67775); assay: NVS_ENZ_hPPP2CA: NovaScreen (NVS) Enzymatic Assay for human Protein Phosphatase 2 Aatalytic subunit Alpha (PPP2CA) (AID 2283199)
Summary of the method: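 Recombinant human PPP2CA with fluorescent substrate; product separated from substrate by electrophoretic mobility shift, read 1.33 h after dosing. Duplicate single-point at 25 uM, then singleton concentration-response up to 50 uM; loss of signal versus DMSO.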

[5] = target: Serine/threonine-protein phosphatase PP1-alpha catalytic subunit (Homo sapiens) (UniProt P62136); assay: NVS_ENZ_hPPP1CA: NovaScreen (NVS) Enzymatic Assay for human Protein Phosphatase 1 Aatalytic subunit Alpha (PPP1CA) (AID 2283200)
Summary of the method: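 Recombinant enzyme activity read by fluorescence with electrophoretic mobility shift separating substrate from product, 1.33 h after dosing; loss of signal vs DMSO baseline. Primary screen in duplicate at 25 uM; actives retested in concentration-response up to 50 uM.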

[6] = target: human Protein Tyrosine Phosphatase Non-receptor Type 1 (PTPN1), PTPN1 (gene 5770) (UniProt P18031); assay: NVS_ENZ_hPTPN1: NovaScreen (NVS) Enzymatic Assay for human Protein Tyrosine Phosphatase Non-receptor Type 1 (PTPN1) (AID 2283201)
Summary of the method: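 Cell-free fluorogenic-substrate activity assay on recombinant enzyme, read 1.33 h after dosing by fluorescence and electrophoretic mobility shift; loss of signal vs DMSO baseline. Primary screen in duplicate at 25 uM, hits then run in concentration-response up to 50 uM.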

[7] = target: Tyrosine-protein phosphatase non-receptor type 11 (Homo sapiens) (UniProt Q06124); assay: NVS_ENZ_hPTPN11: NovaScreen (NVS) Enzymatic Assay for human Protein Tyrosine Phosphatase Non-receptor Type 11 (PTPN11) (AID 2283202)
Summary of the method: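 Recombinant human PTPN11 activity on a fluorescent substrate, with substrate/product separated by electrophoretic mobility shift; read 0.5 h after dosing, loss of signal vs DMSO. Duplicate 25 uM screen, then concentration-response up to 50 uM.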

[8] = target: human Phosphatase and Tensin Homolog (PTEN), PTEN (gene 5728) (UniProt P60484); assay: NVS_ENZ_hPTEN: NovaScreen (NVS) Enzymatic Assay for human Phosphatase and Tensin Homolog (PTEN) (AID 2283203)
Summary of the method: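 Cell-free recombinant human PTEN with fluorescent substrate; product separated by electrophoretic mobility shift and read by fluorescence 1 h after dosing. Primary screen in duplicate at 25 uM, actives followed in concentration series versus DMSO.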

[9] = target: Tyrosine-protein phosphatase non-receptor type 12 (Homo sapiens) (UniProt Q05209); assay: NVS_ENZ_hPTPN12: NovaScreen (NVS) Enzymatic Assay for human Protein Tyrosine Phosphatase Non-receptor Type 12 (PTPN12) (AID 2283204)
Summary of the method: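 Single-concentration duplicates (25 uM) preceded singleton concentration-response up to 50 uM for chemicals passing threshold. Cell-free recombinant PTPN12 activity was read 1.33 h after dosing via fluorescence after mobility-shift separation; loss of signal versus DMSO.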

[10] = target: Tyrosine-protein phosphatase non-receptor type 13 (Homo sapiens) (UniProt Q12923); assay: NVS_ENZ_hPTPN13: NovaScreen (NVS) Enzymatic Assay for human Protein Tyrosine Phosphatase Non-receptor Type 13 (PTPN13) (AID 2283205)
Summary of the method: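 Cell-free assay of recombinant human PTPN13 with a fluorescent substrate, product separated by electrophoretic mobility shift and read 0.5 h after dosing. Primary screen at 25 uM in duplicate, then concentration-response up to 50 uM. Loss of signal fitted against DMSO.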

[11] = target: human Protein Tyrosine Phosphatase Non-receptor Type 2 (PTPN2), PTPN2 (gene 5771) (UniProt P17706); assay: NVS_ENZ_hPTPN2: NovaScreen (NVS) Enzymatic Assay for human Protein Tyrosine Phosphatase Non-receptor Type 2 (PTPN2) (AID 2283207)
Summary of the method: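 Cell-free recombinant enzyme with fluorescent substrate, product separated by electrophoretic mobility shift; read 1 h after dosing. Primary screen single concentration (25 uM) in duplicate; actives followed in concentration series; loss of signal versus DMSO.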

[12] = target: human Protein Tyrosine Phosphatase Non-receptor Type 6 (PTPN6), PTPN6 (gene 5777) (UniProt P29350); assay: NVS_ENZ_hPTPN6: NovaScreen (NVS) Enzymatic Assay for human Protein Tyrosine Phosphatase Non-receptor Type 6 (PTPN6) (AID 2283210)
Summary of the method: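 Cell-free assay with recombinant PTPN6 expressed in SF9 cells, fluorescent substrate, product separated from substrate by electrophoretic mobility shift; read 1.33 hours after dosing. Primary screen in duplicate at 25 uM, actives retested in concentration series; DMSO baseline.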

[13] = target: human Protein Tyrosine Phosphatase Receptor Type B (PTPRB), PTPRB (gene 5787) (UniProt P23467); assay: NVS_ENZ_hPTPRB: NovaScreen (NVS) Enzymatic Assay for human Protein Tyrosine Phosphatase Receptor Type B (PTPRB) (AID 2283211)
Summary of the method: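 Recombinant human PTPRB with a fluorescent substrate, product separated by electrophoretic mobility shift; read 1 h after dosing. Primary screen in duplicate at 25 uM; actives then retested in concentration series; loss of signal versus DMSO.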

[14] = target: human Protein Tyrosine Phosphatase Receptor Type C (PTPRC), PTPRC (gene 5788) (UniProt P08575); assay: NVS_ENZ_hPTPRC: NovaScreen (NVS) Enzymatic Assay for human Protein Tyrosine Phosphatase Receptor Type C (PTPRC) (AID 2283212)
Summary of the method: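 Yeast-extracted human PTPRC used in a cell-free colorimetric enzyme activity read-out, 1 h after dosing. Primary screen in duplicate at 25 uM; actives rerun in concentration-response up to 50 uM, DMSO as baseline.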

[15] = target: human Protein Tyrosine Phosphatase Receptor Type F (PTPRF), PTPRF (gene 5792) (UniProt P10586); assay: NVS_ENZ_hPTPRF: NovaScreen (NVS) Enzymatic Assay for human Protein Tyrosine Phosphatase Receptor Type F (PTPRF) (AID 2283213)
Summary of the method: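 Cell-free fluorescence enzyme assay with recombinant protein and substrate; product separated by electrophoretic mobility shift. Read 1 h after dosing, single 25 uM duplicate screen, then concentration-response up to 50 uM; loss of signal vs DMSO.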

[16] = target: human Rho Associated Coiled-coil Containing Protein Kinase 1 (ROCK1), ROCK1 (gene 6093) (UniProt Q13464); assay: NVS_ENZ_hROCK1: NovaScreen (NVS) Enzymatic Assay for human Rho Associated Coiled-coil Containing Protein Kinase 1 (ROCK1) (AID 2283214)
Summary of the method: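 Cell-free recombinant human ROCK1 activity assay; fluorescent substrate and product separated by electrophoretic mobility shift, read 1 h after dosing. Screened in duplicate at 25 uM; loss of signal versus DMSO baseline scored as inhibition.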

[17] = target: human Protein Tyrosine Phosphatase Receptor Type M (PTPRM), PTPRM (gene 5797) (UniProt P28827); assay: NVS_ENZ_hPTPRM: NovaScreen (NVS) Enzymatic Assay for human Protein Tyrosine Phosphatase Receptor Type M (PTPRM) (AID 2283215)
Summary of the method: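 Cell-free recombinant PTPRM with fluorogenic substrate; product separated from substrate by electrophoretic mobility shift and read by fluorescence, 1.33 h after dosing. Primary screen single concentration (25 uM) in duplicate; actives retested in concentration series; loss of signal versus DMSO.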

[18] = target: Tyrosine-protein phosphatase non-receptor type 14 (Homo sapiens) (UniProt Q15678); assay: NVS_ENZ_hPTPN14: NovaScreen (NVS) Enzymatic Assay for human Protein Tyrosine Phosphatase Non-receptor Type 14 (PTPN14) (AID 2283206)
Summary of the method: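 Cell-free recombinant human PTPN14 with fluorescent substrate, read 0.5 h after dosing by fluorescence and electrophoretic mobility shift separating substrate from product. Primary screen at 25 uM in duplicate; hits run to 50 uM maximum; loss of signal versus DMSO.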

[19] = target: human Protein Tyrosine Phosphatase Non-receptor Type 4 (PTPN4), PTPN4 (gene 5775) (UniProt P29074); assay: NVS_ENZ_hPTPN4: NovaScreen (NVS) Enzymatic Assay for human Protein Tyrosine Phosphatase Non-receptor Type 4 (PTPN4) (AID 2283208)
Summary of the method: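 Cell-free assay of PTPN4 expressed in Sf9 cells, using a fluorescent substrate with product separated by mobility shift; read 1.33 h after dosing. Single-point screen at 25 uM, then concentration-response up to 50 uM. Loss of signal relative to DMSO.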

[20] = target: human Protein Tyrosine Phosphatase Non-receptor Type 9 (PTPN9), PTPN9 (gene 5780) (UniProt P43378); assay: NVS_ENZ_hPTPN9: NovaScreen (NVS) Enzymatic Assay for human Protein Tyrosine Phosphatase Non-receptor Type 9 (PTPN9) (AID 2283209)
Summary of the method: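 Sf9-expressed enzyme in a cell-free assay, fluorescence read 1.33 h after dosing with mobility-shift separation of substrate and product. Tested at 25 uM in duplicate, then up to 50 uM; signal loss versus DMSO.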

Chain of Serine/threonine-protein phosphatase PP1-alpha catalytic subunit (Homo sapiens) (P62136 whole entry, looked up): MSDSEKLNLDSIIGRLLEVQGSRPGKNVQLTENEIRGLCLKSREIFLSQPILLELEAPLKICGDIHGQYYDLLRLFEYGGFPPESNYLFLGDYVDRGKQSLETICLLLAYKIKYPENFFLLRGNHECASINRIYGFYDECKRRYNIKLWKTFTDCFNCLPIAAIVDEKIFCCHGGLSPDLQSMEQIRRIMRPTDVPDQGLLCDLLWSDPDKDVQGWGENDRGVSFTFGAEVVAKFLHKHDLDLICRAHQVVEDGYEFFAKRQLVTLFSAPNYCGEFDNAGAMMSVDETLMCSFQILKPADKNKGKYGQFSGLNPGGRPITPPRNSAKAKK
Chain of PPP2CA (gene 5515) (P67775 whole entry, looked up): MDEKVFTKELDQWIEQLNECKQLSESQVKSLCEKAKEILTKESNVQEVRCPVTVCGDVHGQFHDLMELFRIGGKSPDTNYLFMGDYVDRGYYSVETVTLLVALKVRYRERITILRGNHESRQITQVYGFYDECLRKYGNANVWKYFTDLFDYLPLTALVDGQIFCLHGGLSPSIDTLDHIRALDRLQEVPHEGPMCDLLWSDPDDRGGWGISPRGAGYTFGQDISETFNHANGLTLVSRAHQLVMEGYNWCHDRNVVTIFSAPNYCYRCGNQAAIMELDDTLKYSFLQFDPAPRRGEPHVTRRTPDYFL
Chain of human Protein Tyrosine Phosphatase Non-receptor Type 2 (PTPN2), PTPN2 (gene 5771) (P17706 whole entry, looked up): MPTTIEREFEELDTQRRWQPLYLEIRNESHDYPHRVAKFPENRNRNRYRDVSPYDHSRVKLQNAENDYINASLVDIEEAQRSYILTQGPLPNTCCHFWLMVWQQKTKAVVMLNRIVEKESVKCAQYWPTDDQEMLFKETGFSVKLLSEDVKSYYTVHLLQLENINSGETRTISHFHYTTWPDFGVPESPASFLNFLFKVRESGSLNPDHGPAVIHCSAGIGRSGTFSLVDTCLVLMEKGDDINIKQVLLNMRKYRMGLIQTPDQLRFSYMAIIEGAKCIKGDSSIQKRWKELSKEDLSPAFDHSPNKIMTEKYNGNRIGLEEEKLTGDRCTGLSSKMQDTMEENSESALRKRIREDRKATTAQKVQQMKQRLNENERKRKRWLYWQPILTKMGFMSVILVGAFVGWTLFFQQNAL
Chain of Tyrosine-protein phosphatase non-receptor type 12 (Homo sapiens) (Q05209 whole entry, looked up): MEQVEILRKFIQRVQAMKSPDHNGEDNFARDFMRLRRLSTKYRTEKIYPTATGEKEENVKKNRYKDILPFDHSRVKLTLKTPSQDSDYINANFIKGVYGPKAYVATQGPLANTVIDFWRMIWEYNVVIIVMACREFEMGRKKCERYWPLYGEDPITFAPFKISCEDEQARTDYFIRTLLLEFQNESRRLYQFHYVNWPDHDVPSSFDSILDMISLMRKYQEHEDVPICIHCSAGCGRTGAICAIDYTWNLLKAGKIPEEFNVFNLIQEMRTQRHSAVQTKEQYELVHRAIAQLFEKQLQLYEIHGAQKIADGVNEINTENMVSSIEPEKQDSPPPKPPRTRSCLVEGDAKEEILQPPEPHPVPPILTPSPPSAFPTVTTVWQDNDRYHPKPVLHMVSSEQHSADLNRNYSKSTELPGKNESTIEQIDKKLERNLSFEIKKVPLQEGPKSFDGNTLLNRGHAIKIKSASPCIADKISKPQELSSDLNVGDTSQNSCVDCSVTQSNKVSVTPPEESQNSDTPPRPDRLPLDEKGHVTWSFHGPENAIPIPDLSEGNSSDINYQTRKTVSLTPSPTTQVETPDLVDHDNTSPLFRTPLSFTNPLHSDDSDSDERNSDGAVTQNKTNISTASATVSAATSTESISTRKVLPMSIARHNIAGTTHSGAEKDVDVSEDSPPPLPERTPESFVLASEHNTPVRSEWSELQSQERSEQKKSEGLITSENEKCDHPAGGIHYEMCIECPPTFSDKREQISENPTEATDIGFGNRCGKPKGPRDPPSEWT
Chain of human Protein Tyrosine Phosphatase Receptor Type C (PTPRC), PTPRC (gene 5788) (P08575 whole entry, looked up): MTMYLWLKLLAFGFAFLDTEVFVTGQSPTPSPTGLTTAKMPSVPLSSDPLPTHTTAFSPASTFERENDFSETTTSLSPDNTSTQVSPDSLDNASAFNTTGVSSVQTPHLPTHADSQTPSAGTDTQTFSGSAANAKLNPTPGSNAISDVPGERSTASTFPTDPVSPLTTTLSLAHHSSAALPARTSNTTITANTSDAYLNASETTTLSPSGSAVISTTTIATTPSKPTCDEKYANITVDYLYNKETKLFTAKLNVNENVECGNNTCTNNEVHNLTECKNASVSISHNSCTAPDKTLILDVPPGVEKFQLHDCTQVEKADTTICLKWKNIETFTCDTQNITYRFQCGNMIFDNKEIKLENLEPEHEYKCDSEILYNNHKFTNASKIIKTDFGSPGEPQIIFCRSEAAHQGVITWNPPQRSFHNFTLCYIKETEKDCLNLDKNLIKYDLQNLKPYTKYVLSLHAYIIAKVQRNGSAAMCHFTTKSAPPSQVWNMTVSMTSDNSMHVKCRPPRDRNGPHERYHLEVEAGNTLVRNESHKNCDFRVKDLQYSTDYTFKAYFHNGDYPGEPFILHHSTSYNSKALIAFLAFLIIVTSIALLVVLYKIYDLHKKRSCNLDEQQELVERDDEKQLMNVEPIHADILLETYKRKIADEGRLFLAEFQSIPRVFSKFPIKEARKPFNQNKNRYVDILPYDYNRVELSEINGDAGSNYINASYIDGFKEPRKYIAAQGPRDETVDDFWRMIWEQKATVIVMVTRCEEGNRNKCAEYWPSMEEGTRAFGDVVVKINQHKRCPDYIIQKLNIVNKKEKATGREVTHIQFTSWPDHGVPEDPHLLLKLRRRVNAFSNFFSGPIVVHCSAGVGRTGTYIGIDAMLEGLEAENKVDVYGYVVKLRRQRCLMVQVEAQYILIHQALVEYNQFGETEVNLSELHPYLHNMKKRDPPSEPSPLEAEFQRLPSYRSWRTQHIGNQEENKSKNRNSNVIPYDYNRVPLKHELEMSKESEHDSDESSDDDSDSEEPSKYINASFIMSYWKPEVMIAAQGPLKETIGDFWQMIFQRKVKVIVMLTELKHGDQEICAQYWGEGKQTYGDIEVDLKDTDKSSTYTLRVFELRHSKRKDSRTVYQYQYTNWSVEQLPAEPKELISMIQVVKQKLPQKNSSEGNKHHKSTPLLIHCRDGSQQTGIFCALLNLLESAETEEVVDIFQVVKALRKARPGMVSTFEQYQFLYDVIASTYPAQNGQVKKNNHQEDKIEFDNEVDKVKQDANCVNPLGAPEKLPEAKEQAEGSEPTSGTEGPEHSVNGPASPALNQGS
Chain of human Phosphoinositide 3-kinase alpha (PI3Ka), PIK3CA (gene 5290) (P42336 whole entry, looked up): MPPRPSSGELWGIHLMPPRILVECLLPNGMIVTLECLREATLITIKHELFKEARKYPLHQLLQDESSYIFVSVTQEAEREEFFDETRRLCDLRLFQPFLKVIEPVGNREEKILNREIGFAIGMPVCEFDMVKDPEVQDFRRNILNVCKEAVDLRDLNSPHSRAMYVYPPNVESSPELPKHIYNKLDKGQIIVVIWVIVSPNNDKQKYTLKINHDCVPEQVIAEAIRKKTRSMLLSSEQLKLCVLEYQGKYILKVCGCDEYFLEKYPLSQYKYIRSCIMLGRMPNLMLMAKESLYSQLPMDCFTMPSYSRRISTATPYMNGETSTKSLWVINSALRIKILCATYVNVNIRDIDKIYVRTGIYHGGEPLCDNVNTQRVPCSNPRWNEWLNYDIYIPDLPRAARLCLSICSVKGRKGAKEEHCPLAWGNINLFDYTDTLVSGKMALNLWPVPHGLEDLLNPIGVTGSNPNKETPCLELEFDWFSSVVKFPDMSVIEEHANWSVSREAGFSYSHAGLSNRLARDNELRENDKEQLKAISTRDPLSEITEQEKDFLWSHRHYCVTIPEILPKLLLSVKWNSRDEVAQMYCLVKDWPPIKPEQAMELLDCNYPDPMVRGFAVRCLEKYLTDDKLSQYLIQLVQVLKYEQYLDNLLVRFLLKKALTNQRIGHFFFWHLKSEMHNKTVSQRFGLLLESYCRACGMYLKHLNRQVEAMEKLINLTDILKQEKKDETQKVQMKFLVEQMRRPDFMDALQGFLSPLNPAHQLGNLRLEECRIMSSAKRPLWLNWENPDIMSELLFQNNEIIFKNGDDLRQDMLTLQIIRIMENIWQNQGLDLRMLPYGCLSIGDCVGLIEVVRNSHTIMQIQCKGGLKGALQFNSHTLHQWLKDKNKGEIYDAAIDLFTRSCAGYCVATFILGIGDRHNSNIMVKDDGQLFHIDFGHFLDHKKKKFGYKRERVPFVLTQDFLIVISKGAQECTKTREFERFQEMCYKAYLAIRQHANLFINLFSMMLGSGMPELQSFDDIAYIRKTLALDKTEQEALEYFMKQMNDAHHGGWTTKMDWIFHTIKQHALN
Chain of human Protein Tyrosine Phosphatase Non-receptor Type 1 (PTPN1), PTPN1 (gene 5770) (P18031 whole entry, looked up): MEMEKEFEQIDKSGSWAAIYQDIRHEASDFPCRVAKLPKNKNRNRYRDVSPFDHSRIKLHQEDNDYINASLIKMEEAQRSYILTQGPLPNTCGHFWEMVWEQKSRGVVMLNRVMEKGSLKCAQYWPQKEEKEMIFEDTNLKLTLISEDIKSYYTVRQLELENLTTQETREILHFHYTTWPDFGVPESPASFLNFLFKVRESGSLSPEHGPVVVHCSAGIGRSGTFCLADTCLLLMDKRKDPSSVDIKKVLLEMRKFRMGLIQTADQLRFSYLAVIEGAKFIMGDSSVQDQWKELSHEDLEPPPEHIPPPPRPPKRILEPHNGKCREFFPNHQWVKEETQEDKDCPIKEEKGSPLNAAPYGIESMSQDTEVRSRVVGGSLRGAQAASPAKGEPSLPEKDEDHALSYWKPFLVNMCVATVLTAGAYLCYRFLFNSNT
Chain of human Phosphatase and Tensin Homolog (PTEN), PTEN (gene 5728) (P60484 whole entry, looked up): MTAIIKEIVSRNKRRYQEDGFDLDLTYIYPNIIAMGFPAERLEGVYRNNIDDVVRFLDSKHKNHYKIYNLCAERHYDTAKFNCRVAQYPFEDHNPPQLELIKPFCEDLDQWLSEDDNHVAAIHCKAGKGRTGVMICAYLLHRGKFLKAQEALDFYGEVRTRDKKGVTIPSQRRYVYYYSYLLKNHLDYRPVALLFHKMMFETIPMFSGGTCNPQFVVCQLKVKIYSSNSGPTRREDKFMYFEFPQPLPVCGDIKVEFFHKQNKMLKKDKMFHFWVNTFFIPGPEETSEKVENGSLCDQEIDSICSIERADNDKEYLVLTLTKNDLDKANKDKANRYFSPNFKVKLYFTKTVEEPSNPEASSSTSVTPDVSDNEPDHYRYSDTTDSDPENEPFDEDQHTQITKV

O=S(=O)(O)C(F)(F)C(F)(F)C(F)(F)C(F)(F)C(F)(F)C(F)(F)C(F)(F)C(F)(F)F
outcome [1]: inactive | AC50 [2]: 6.79 µM (active) and 4.5 µM (active) and 8.3 µM (active) | outcome [3]: inactive | AC50 [4]: 7.02 µM (active) and 5.37 µM (active) | AC50 [5]: 11.5 µM (active) and 18.4 µM (active) | AC50 [6]: 26.9 µM (active) | outcome [6]: inactive | AC50 [7]: 19.6 µM (active) and 15.5 µM (active) | AC50 [8]: 7.35 µM (active) and 26.9 µM (active) | AC50 [9]: 20.7 µM (active) and 30 µM (active) and 30.1 µM (active) | AC50 [10]: 10.5 µM (active) and 36.6 µM (active) | AC50 [11]: 38.9 µM (active) | AC50 [12]: 34.8 µM (active) | AC50 [13]: 18.7 µM (active) and 37.6 µM (active) | AC50 [14]: 17.1 µM (active) and 15.2 µM (active) | outcome [14]: inactive | AC50 [15]: 14.8 µM (active) and 13.1 µM (active) | AC50 [16]: 39 µM (active) | AC50 [17]: 23.6 µM (active) and 43 µM (active)

Cc1[nH]c(=O)n(C(C)(C)C)c(=O)c1Cl
outcome [6]: inactive

C[C@H]1[C@H](c2ccc(Cl)cc2)SC(=O)N1C(=O)NC1CCCCC1
outcome [18]: inactive

O=[N+]([O-])/N=C1\NCCN1Cc1ccc(Cl)nc1
outcome [2]: inactive

O=C1c2ccccc2C(=O)N1SC(Cl)(Cl)Cl
outcome [11]: inactive | outcome [19]: inactive

COC(=O)c1ccccc1S(=O)(=O)NC(=O)N(C)c1nc(C)nc(OC)n1
outcome [5]: inactive | outcome [10]: inactive | outcome [11]: inactive | outcome [19]: inactive | outcome [20]: inactive

Oc1ccc(Cl)cc1Cc1ccccc1
outcome [2]: inactive

COC(=O)c1ccccc1S(=O)(=O)NC(=O)Nc1nc(C)nc(OC)n1
outcome [13]: inactive

C#CCN1C(=O)COc2cc(F)c(N3C(=O)C4=C(CCCC4)C3=O)cc21
outcome [11]: inactive

O=C(O)C(F)(F)C(F)(F)C(F)(F)C(F)(F)C(F)(F)C(F)(F)C(F)(F)F
AC50 [2]: 11.3 µM (active) | AC50 [4]: 25 µM (active) | AC50 [5]: 493 nM (active) | outcome [6]: inactive | outcome [7]: inactive | outcome [8]: inactive | outcome [9]: inactive | outcome [10]: inactive | outcome [11]: inactive | outcome [13]: inactive | outcome [17]: inactive

ClC1C(Cl)C(Cl)C(Cl)C(Cl)C1Cl (stereo unspecified)
outcome [8]: inactive

CCN(CC)C(=O)SCc1ccc(Cl)cc1
outcome [2]: inactive

N#Cc1c(Cl)c(Cl)c(Cl)c(C#N)c1Cl
outcome [1]: inactive | AC50 [2]: 33.1 µM (active) | outcome [6]: inactive | AC50 [7]: 40 µM (active) | outcome [8]: inactive | outcome [17]: inactive
